# Assay outcomes deposited in PubChem BioAssay by NMMLSC.
# Compounds with a hit are over-represented: about 1.2% of the library has one in this group of screens.
# RGS8-Gao reg: modulates binding of RGS8 to human Galphao; hit rate 0.34% among 220,000; response (percent of control binding), % at 10 µM; P09471; multiplexed bead flow cytometry; actives lie on both sides; AID 1423; in the data active = response below about 60% or above about 140%; inactive = in between;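 also: Galphao activated as the GDP aluminium fluoride complex binding bead-coupled RGS8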
# Target sequence (P09471 whole entry, looked up): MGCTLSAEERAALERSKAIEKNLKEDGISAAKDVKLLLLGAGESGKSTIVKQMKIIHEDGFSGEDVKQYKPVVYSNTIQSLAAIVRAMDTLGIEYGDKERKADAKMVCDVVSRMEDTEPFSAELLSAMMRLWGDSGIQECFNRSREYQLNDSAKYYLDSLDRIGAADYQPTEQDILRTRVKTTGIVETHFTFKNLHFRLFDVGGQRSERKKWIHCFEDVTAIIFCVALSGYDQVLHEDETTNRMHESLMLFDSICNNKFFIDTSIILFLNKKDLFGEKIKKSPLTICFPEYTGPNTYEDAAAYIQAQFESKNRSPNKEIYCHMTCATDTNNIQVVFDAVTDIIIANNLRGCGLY
# GSH bead fluor: GSH bead compound fluorescence profile; GSH beads flow cytometry, compound fluorescence 488/530 nm; stronger effect = higher value; fluorescence (KMESF) at 10 µM; hit rate 0.25% among 190,000; AID 1776; in the data active = fluorescence above about 89;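 also: glutathione beads carrying GST-tagged Bcl family fusion proteins plus one bare bead set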
# RGS7-Gao reg: regulators of human RGS7-Galphao interaction; P09471; Multiplexed bead flow cytometry, RGS7-Galphao binding; actives lie on both sides; binding response (% of control), % at 10 µM; hit rate 0.35% among 220,000; AID 1439; in the data active = binding response below about 49% or above about 150%; inconclusive = no clear call, values can overlap the other calls; inactive = in between;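 also: fluorescent Galphao held in activated GDP-AlF4 state binding bead-coupled RGS7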
# RGS4-Gao reg: human RGS4-Galphao interaction regulation; P09471; binding response (% of control), % at 10 µM; Multiplexed bead flow cytometry, RGS4-Galphao binding; actives lie on both sides; hit rate 0.33% among 220,000; in the data active = binding response below about 49% or above about 150%; inactive = in between;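 also: fluorescent Galphao activated with aluminum fluoride binding bead-coupled RGS4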
# RGS16-Gao: regulators of human RGS16-Galphao interaction; hit rate 0.38% among 220,000; bead-based flow cytometry RGS16-Galphao binding, fluorescence; actives lie on both sides; binding response (% of control), % at 10 µM;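 also: Galphao activated by GDP with aluminum fluoride before binding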
# Target sequence (O15492 whole entry, looked up): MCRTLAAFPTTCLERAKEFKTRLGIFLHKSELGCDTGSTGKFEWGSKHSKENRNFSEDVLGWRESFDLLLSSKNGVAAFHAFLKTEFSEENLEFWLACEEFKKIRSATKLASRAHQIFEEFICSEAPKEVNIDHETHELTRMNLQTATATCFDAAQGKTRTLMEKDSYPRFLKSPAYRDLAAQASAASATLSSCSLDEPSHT
# Target sequence (P09471 whole entry, looked up): as the sequence (P09471 whole entry, looked up) above
# Avidin fluor: compound fluoresces at 488/530 nm on avidin beads; compound fluorescence 488/530 nm, flow cytometry; stronger effect = higher value; fluorescence (KMESF) at 10 µM; hit rate 0.38% among 220,000; AID 1775; in the data active = fluorescence above about 47
# RGS4-Gao HTS: regulators of human RGS4-Galphao interaction; shares compounds with RGS16-Gao; multiplexed bead flow cytometry, RGS–Galpha-o binding; RGS4–Galpha-o binding response, % at 10 µM; hit rate 99% among 1,600; AID 1504;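 also: fluorescently labeled Galpha-o bound to GDP with aluminium fluoride binding biotinylated RGS beads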
# Biotin-avidin: counter-screen: compounds disrupting biotin binding to avidin beads. AID 1783. shares compounds with RGS16-Gao. inhibition, % at 10 µM. 1,700 tested, under 10 active. streptavidin beads, fluorescein-biotin binding, flow cytometry;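 active = inhibition above 50%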;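 also: median green fluorescence of gated singlet beads compared with DMSO control wells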
# RGS8-Gao confirm: RGS8-Galphao interaction regulation, single point confirmation. shares compounds with RGS16-Gao. bead-based flow cytometry RGS8-Galphao binding, fluorescence; actives lie on both sides. binding response (% of control), % at 10 µM. hit rate 3% among 1,700. AID 1836; in the data active = binding response below about 72% or above about 130%; inactive = in between;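 also: Galphao activated as GDP AlF4 complex before binding bead RGS8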
# RGS7-Gao confirm: RGS7-Galphao interaction regulation, single point confirmation. shares compounds with RGS16-Gao. bead-based flow cytometry RGS7-Galphao binding; actives lie on both sides. response (percent of control binding), % at 10 µM. hit rate 7.8% among 1,700. AID 1837; in the data active = response below about 75% or above about 130%; inactive = in between;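 also: fluorescent Galphao activated with GDP and aluminum fluoride binding bead-coupled RGS7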
# RGS16-Gao conf: RGS16-Galphao interaction regulation, single point confirmation | response (% of control binding), % at 10 µM | hit rate 4% among 1,700 | bead-based flow cytometry, RGS16-Galphao binding; actives lie on both sides | shares compounds with RGS16-Gao; in the data active = response below about 74% or above about 130%; inactive = in between;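 also: Galphao activated as the GDP aluminium fluoride complex binding bead-coupled RGS16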
# RGS4-Gao confirm: confirmation of regulators of human RGS4-Galphao interaction; AID 1840; hit rate 4% among 1,700; RGS4-Galphao binding, multiplexed bead flow cytometry; actives lie on both sides; shares compounds with RGS16-Gao; binding response (% of control), % at 10 µM; in the data active = binding response below about 74% or above about 130%; inactive = in between
# RGS19-Gao single: RGS19-Galphao interaction regulation, single point confirmation; shares compounds with RGS16-Gao; hit rate 5% among 1,700; AID 1841; response (percent of control binding), % at 10 µM; bead-based flow cytometry RGS19-Galphao binding; actives lie on both sides; in the data active = response below about 50% or above about 160%; inactive = in between
# A number is an active result; . = inactive; ? = inconclusive; / = no result given; [ ] = another dose, or the depositor's remark. Unless noted, no rule for the calls is given here.
SMILES,RGS8-Gao reg,GSH bead fluor,RGS7-Gao reg,RGS4-Gao reg,RGS16-Gao,Avidin fluor,Biotin-avidin,RGS8-Gao confirm,RGS7-Gao confirm,RGS16-Gao conf,RGS4-Gao confirm,RGS19-Gao single,others
Cn1c(C(=O)NCc2ccccc2)cc2oc3ccccc3c21,.,.,.,.,/,.,.,.,.,.,.,.,
Clc1ccccc1N=C1NN=C(c2cccs2)CS1,.,.,.,.,.,.,/,/,/,/,/,/,
CCOC(=O)C1CNc2cc(S(=O)(=O)CC)ccc2O1 (stereo not drawn),.,.,.,.,.,.,/,/,/,/,/,/,
COc1ccc(OCCN(C)Cc2ccccc2)cc1,.,.,.,.,.,.,/,/,/,/,/,/,
O=C(CNC(=O)C1COc2ccccc2O1)N/N=C/c1ccc(O)cc1O (stereo not drawn),56,.,.,.,-1.7,.,.,.,.,.,.,.,RGS4-Gao HTS=62
CCNC(=S)Nc1cc(OCC)c(NC(=O)c2cccs2)cc1OCC,.,.,36,44,.,.,.,.,.,.,.,.,
CCCC(C)C(=O)OCC(=O)NCc1ccc(OC)c(OC)c1 (stereo not drawn),.,.,.,.,.,.,/,/,/,/,/,/,
O=C(NCCCN1CCCC1)C1CCN(C(=O)c2cc3sccc3n2Cc2ccc(F)cc2)CC1,.,.,181.4[activator],.,.,193,/,/,/,/,/,/,RGS4-Gao HTS=133.9
Cc1ccc(S(=O)(=O)Nc2c(C)nn(C)c2C)cc1,.,.,.,.,-95,.,.,.,.,.,.,.,RGS4-Gao HTS=66
CCN(CC)C1=CC2=CC(=C(C#N)C#N)CCC2CC1 (stereo not drawn),.,.,.,165[activator],.,.,.,.,167[activator],.,130[activator],363[activator],
Cc1ccnc2nc(C(=O)NC3=NCCS3)nn12,.,.,.,.,.,.,/,/,/,/,/,/,
Cc1cc(Oc2ccc(C#N)cc2)nc(N2CCOCC2)n1,55,.,43,41,.,.,.,.,.,.,.,.,
O=C(CN1C(=O)NC2(CCCC2)C1=O)Nc1nc(-c2ccc(F)cc2)cs1,.,.,.,.,.,.,/,/,/,/,/,/,
CC(=O)Nc1nc(C)c(CCCOc2ccc([N+](=O)[O-])cc2)c(=O)[nH]1,.,/,?,153[activator],.,47,.,.,.,.,.,.,
O=c1[nH]c(CSc2nnc3ccccn23)nc2cc(C(F)(F)F)ccc12,.,.,.,.,.,.,/,/,/,/,/,/,
Cc1ccc(-c2csc3nnc(SCC(=O)Nc4nsc(-c5ccccc5)n4)n23)cc1,/,.,/,/,/,/,.,.,.,.,.,.,
Cc1csc(NC(=O)C2C3C=CC(C3)C2C(=O)O)n1 (stereo not drawn),10,.,-9.1,-23,-20,.,.,.,.,.,.,.,
NC1=NC(c2ccccc2)N=C(Nc2ccccc2)N1 (stereo not drawn),0.9,/,?,-57.8,-30.5,.,.,.,.,.,.,.,
O=[N+]([O-])c1ccc(Sc2ccccc2)nc1,.,.,.,.,.,.,/,/,/,/,/,/,
Cc1cccc(NC(=S)N(CCCN2CCOCC2)C(C)c2cc3ccccc3o2)c1C (stereo not drawn),.,.,.,.,.,.,/,/,/,/,/,/,
Cc1cc(NC(=O)c2ccccc2)nc(C)n1,149.8[activator],/,?,174.4[activator],.,.,.,.,.,.,.,.,
Cc1ccc(C(=O)CNc2ccc(Cl)cc2)cc1,.,.,.,.,.,.,/,/,/,/,/,/,
CCOc1ccc(NC(=O)CSC(N)=O)cc1,162.6[activator],.,.,.,.,.,.,.,.,.,.,.,RGS4-Gao HTS=99.5
N#C/C(=C\c1ccc(N2CCOCC2)o1)C(=O)NCCc1ccccc1,.,.,.,.,.,.,/,/,/,/,/,/,
Cc1cc(C)nc(N/N=C/c2cc(Br)ccc2O)n1,.,/,?,.,.,.,/,/,/,/,/,/,
SMILES,RGS8-Gao reg,GSH bead fluor,RGS7-Gao reg,RGS4-Gao reg,RGS16-Gao,Avidin fluor,Biotin-avidin,RGS8-Gao confirm,RGS7-Gao confirm,RGS16-Gao conf,RGS4-Gao confirm,RGS19-Gao single,others
COc1ccc(NC(=S)NCCc2ccccc2)c(OC)c1,.,.,.,.,.,.,/,/,/,/,/,/,
Cc1ccc(OCCNS(=O)(=O)c2cccs2)cc1,.,.,154[activator],159[activator],.,.,.,.,.,.,.,.,
CCCN1CNC(=S)N(c2ccccc2OC)C1,.,.,.,.,.,.,/,/,/,/,/,/,
NC1=NC(=O)CC(C(=O)Nc2cccc3ccccc23)S1 (stereo not drawn),.,.,.,.,.,.,/,/,/,/,/,/,
Cn1cc(CN(CCO)Cc2cccs2)c(-c2ccccc2F)n1,.,.,?,.,.,.,/,/,/,/,/,/,
CCOC(=O)C(NC(C)=O)(Nc1ccc(F)cc1)C(F)(F)F (stereo not drawn),.,.,205.5[activator],.,.,260,.,.,.,.,.,.,RGS4-Gao HTS=138.0
